ELG1 repair inh: ELG1-dependent DNA repair inhibition | HEK293T ELG1-luciferase reporter, luminescence, 16 h; DNA damage induced by 5-fluorouridine | Potency, µM (series often up to 46.1 µM), without a hit: at the top dose activity change, negative = inhibition, most hits filed as inhibitors | 330,000 tested, 2.3% active | AID 504467; also: potency is read from the fitted curve at half-maximal effect; nearly all actives have a fitted effect of over 55% in size
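5-Fluorouridine DNA damage + compound/DMSO, 2,000 cells/well, 16 h, 37 °C/5% CO2. ONE-Glo, 30 min RT, luminescence. Readout = decrease in reporter signal.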
IL-1B inflam inh: inflammasome signaling inhibition, IL-1 beta readout; 360,000 tested, 4.7% active; THP-1 LPS/ATP IL-1B secretion, AlphaLISA, 16 h; stronger effect = lower value; activity change, % at 57.5 µM; in the data active = activity change below about -50%; inconclusive = mostly about -30% to -49%
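THP-1 cells pretreated 1 hr with compounds (up to 57.5 uM final), then stimulated with LPS (250 ng/mL final) plus ATP (1.25 mM final); secreted IL-1B measured by AlphaLISA after 16 hr, decreased signal indicating inhibition.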
DT40 TDP1 no CPT: qHTS for Inhibitors of human tyrosyl-DNA phosphodiesterase 1 (TDP1): qHTS in cells in absence of CPT | DT40 Tdp1-/- hTDP1 cells, no CPT, ATP luminescence, 48 h | Potency, µM (titrated, usually from 46.2 µM), inactives show at the top dose activity change, negative = growth inhibition, most hits filed as inhibitors | 420,000 tested, 15% active | AID 686978, 2013; also: potency is read from the fitted curve at half-maximal effect; nearly all actives have a fitted effect of over 55% in size
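Camptothecin absent (DMSO only). Human TDP1-complemented DT40 knockout cells, 400 cells/well, 37 °C for minimum 48 hr; ATP measured via CellTiter-Glo, 30 min dark incubation, luminescence.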
VP16 counter: counter-screen for ROR gamma inhibitors: Gal4-VP16 reporter. Drosophila S2 Gal4-VP16 UAS-luciferase, luminescence, 20 h. Potency, µM (titrated, usually from 53.6 µM), inactives show top-dose activity, negative = inhibition, most hits filed as inhibitors. 310,000 tested, 3.5% active. AID 2546;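 also: Gal4-VP16 expression switched on by copper sulfate through the metallothionein promoter; potency is read from the fitted curve at half-maximal effect; nearly all actives have a fitted effect of over 50% in size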
RORgamma inh: blocks mouse ROR gamma transcriptional activity | Potency, µM (highest dose often 53.6 µM), for inactives: at the highest dose activity change, negative = inhibition, actives largely listed as inhibitors | Drosophila S2 Gal4-RORgamma UAS-luciferase reporter, 20 h | AID 2551 | P51450 | 310,000 tested, 5.4% active; also: potency is read from the fitted curve at half-maximal effect; nearly all actives have a fitted effect of over 60% in size
Target sequence (P51450 whole entry, looked up, the tested form may be a part): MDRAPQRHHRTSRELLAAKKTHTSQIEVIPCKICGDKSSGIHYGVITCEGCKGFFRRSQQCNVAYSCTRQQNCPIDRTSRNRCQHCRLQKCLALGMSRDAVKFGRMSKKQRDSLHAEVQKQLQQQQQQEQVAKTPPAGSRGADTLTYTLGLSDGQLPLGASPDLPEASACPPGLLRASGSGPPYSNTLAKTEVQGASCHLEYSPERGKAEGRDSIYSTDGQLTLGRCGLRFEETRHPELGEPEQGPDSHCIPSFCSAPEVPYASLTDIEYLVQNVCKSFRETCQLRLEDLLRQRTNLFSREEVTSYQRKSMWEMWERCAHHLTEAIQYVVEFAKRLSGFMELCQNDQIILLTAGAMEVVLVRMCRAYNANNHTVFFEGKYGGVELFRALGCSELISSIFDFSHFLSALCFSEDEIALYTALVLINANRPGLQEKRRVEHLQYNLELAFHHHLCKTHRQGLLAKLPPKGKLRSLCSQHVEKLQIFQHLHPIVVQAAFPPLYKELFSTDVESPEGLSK
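ROR gamma transcriptional activity was tracked as Gal4-UAS luciferase output in stably transfected Drosophila Schneider cells, with compound added 1 hr before 700 uM copper sulfate induction and a 20 hr ambient-temperature incubation.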
TDP1 cell CPT: growth inhibition of DT40 Tdp1-/-;hTDP1 cells with camptothecin (screen for TDP1 inhibitors) | chicken DT40 Tdp1-/-;hTDP1 cells + 20 nM CPT, ATP luminescence, 48 h | Potency, µM (series often up to 46.2 µM), for the others: top-dose activity change, negative = growth inhibition, actives largely listed as inhibitors | 420,000 tested, 12% active; also: potency is read from the fitted curve at half-maximal effect; nearly all actives have a fitted effect of over 55% in size
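Cell growth measured by CellTiter-Glo luminescence after a minimum 48 h, 37 C compound exposure with 20 nM CPT in Tdp1-knockout DT40 cells stably expressing hTDP1, seeded 400/well; qHTS titration format.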
* marks the source's active call; other numbers are inactive results; ? = inconclusive; nt = no result shown; [ ] = another dose, or the depositor's remark. Most compounds without a hit are left out; they make up all but 21% or so of the library. Unless noted, calls follow the shape of the dose curve; as a rule, active = well fitted curve in the direction sought with a large enough effect; inconclusive = small, poorly fitted or top-dose-only effect, or another doubt; inactive = no such curve, though single readings can be large; an effect the other way counts as inactive or inconclusive. % is scaled to controls: 0 for no effect and ±100 for the full control effect.

SMILES	ELG1 repair inh	IL-1B inflam inh	DT40 TDP1 no CPT	VP16 counter	RORgamma inh	TDP1 cell CPT
COC(=O)c1cc(=O)n(Cc2ccc3c(c2)OCO3)c(=Nc2ccccc2)s1	-18%	12	?	-15%	?	12%
Cc1ccc(CNC(=O)C(=O)NCCC2CCCCN2S(=O)(=O)c2ccccc2)cc1 (stereo unspecified)	-15%	-5	15µM*	nt	nt	?
CSc1ccc(/C=C/C(=O)OCC(=O)NC2CCCCCC2)cc1	nt	35	?	nt	nt	-30%
Cc1csc(NS(=O)(=O)c2cccc([N+](=O)[O-])c2)n1	-10%	-9	-22%	-18%	1%	-1%
CC(C)[C@@H](CC(=O)N[C@@H]1CCNC[C@H]1C(=O)N[C@H](CC(=O)N[C@@H](CCC(=O)O)CC(=O)O)Cc1c[nH]c2ccccc12)NC(=O)C[C@H](Cc1c[nH]c2ccccc12)NC(=O)[C@@H]1CNCC[C@H]1N	nt	nt	nt	-2%	-21%	nt
O=C(NC1CC1)c1ccc(Cn2c(SCc3ccc(F)cc3)nc3cccnc32)cc1	nt	nt	-29%	nt	nt	-30%
COc1cc(C(=O)Nc2scc(-c3ccccc3)c2C(=O)O)cc(OC)c1OC	2%	-29	13µM*	-5%	2%[1.91 µM]	?
CN(C)c1ccc(Nc2nc(N)c([N+](=O)[O-])c(N3CCOCC3)n2)cc1	16µM*	-87*	26µM*	-2%	24%	?
O=C(NC1CC2CCCC(C1)N2CC(=O)N1CCCc2ccccc21)C1CCCCC1 (stereo unspecified)	0%	-9	-30%	-4%	10%	-11%
CC(C)c1ccc(NC(=O)c2ccc(NS(C)(=O)=O)cc2)cc1	-12%	-10	4.6µM*	2%	?	2.9µM*
CCC(c1nnnn1C1CCCC1)N1CCN(c2ccccc2F)CC1 (stereo unspecified)	?	-3	?	-4%	-11%	-17%
CCOc1cc2[nH]c(=S)n(Cc3ccc(C(=O)NCCCN4CCOCC4)cc3)c(=O)c2cc1OCC	17%	0	18µM*	?	?	?
COc1ccc(NC(=O)COc2cc(C)cc(C)c2)cc1S(=O)(=O)N1CCCCC1	-31%	-8	8.2µM*	nt	nt	7.3µM*
CCCN(C(=O)c1cn(CC(C)C)c(=O)c2cc(OC)c(OC)cc12)c1cccc(C)c1	nt	nt	15µM*	nt	nt	13µM*
COc1ccc(OC)c(NC(=O)c2ccc3nc(-c4ccccc4)c(-c4ccccc4)nc3c2)c1	23µM*	nt	nt	-25%	-18%	nt
C/C(=N\NC(=S)NCC(C)(C)C)c1cc(F)cc(F)c1O	?	-110*	15µM*	4µM*	2.8µM*	15µM*
COc1ccccc1NC(=O)N(Cc1ccc2c(c1)OCO2)Cc1nc2ccccc2c(=O)[nH]1	?	14	13µM*	-24%	?	18µM*
N#Cc1nc(-c2ccccc2Cl)oc1N1CCCCC1	?	-51*	9.2µM*	7%	1%	?
Cc1cccc(Cn2cnc3c(nnn3Cc3ccc(Cl)cc3)c2=O)c1	-20%	0	16µM*	-2%	22%	?
C[C@@H]1COC(=O)[C@@H](CC(=O)OC(C)(C)C)C/C=C\C[C@@H](CC(=O)N[C@H](CO)Cc2ccccc2)C(=O)N1	-1%	7	-23%	nt	nt	-15%
COc1cc2c(cc1OC)C(C)N(C(=O)c1ccc(Cl)c(S(=O)(=O)N3CCCCC3)c1)CC2 (stereo unspecified)	?	-16	10µM*	-3%	?	21µM*
CC(C)=CCl	nt	nt	nt	7%	-4%	nt
CCCCNC(=O)C[C@@H]1C[C@@]2(C(=O)OC)CCCCC=C2N(Cc2ccccc2)C1=O	nt	16	?	nt	nt	?
Cc1cccc(C)c1-n1ncc(C(=O)NCCCN2CCC(C)CC2)c1C1CCN(C(=O)OC(C)(C)C)CC1	nt	nt	21µM*	nt	nt	?
Cc1cc(Br)ccc1SCC(=O)OCC(O)=C(C#N)c1nc2ccccc2[nH]1	nt	-102*	4.6µM*	nt	nt	4.6µM*
CS(=O)(=O)Nc1ccc(C2=NN(C(=O)C3CCCCC3)C(c3cccs3)C2)cc1 (stereo unspecified)	?	-59*	23µM*	-6%	?	?
COC(=O)c1ccc(NC(=O)c2ccc(NC(=O)c3ccco3)cc2)cc1	?	92	-15%	-20%	37%	-28%

Screening data from PubChem BioAssay.
